Here are results for ten molecules from article PMC12529666, “Dysregulation of AGO2-miRNA dynamics underlies the AGO2-associated Lessel–Kreienkamp syndrome”.

The labels stand for the following.
B1: ACACTCCA (ssRNA)
RNA 1: GAGUUCUACAGUCCGACGAUCCCAACACACUCCACACCUGGAAUUCUCGGGUGCCAA
RNA 2: UGGAGUGUGACAAUGGUGUUUG
DNA 1: GATCGTCGGACTGTAGAACTC
DNA 2: TTGGCACCCGAGAATTCCA
modifications: constant regions annealed to DNA blockers; guide miR-122 5' phosphate
B2: GTACTCCG (ssRNA)
RNA 1: GAGUUCUACAGUCCGACGAUCCCAACGUACUCCGCACCUGGAAUUCUCGGGUGCCAA
RNA 2: UGGAGUGUGACAAUGGUGUUUG
DNA 1: GATCGTCGGACTGTAGAACTC
DNA 2: TTGGCACCCGAGAATTCCA
modifications: constant regions annealed to DNA blockers; guide miR-122 5' phosphate
B3: ACACTCCG (ssRNA)
RNA 1: GAGUUCUACAGUCCGACGAUCCCAACACACUCCGCACCUGGAAUUCUCGGGUGCCAA
RNA 2: UGGAGUGUGACAAUGGUGUUUG
DNA 1: GATCGTCGGACTGTAGAACTC
DNA 2: TTGGCACCCGAGAATTCCA
modifications: constant regions annealed to DNA blockers; guide miR-122 5' phosphate
B4: GCGTCCTA (ssRNA)
RNA 1: GAGUUCUACAGUCCGACGAUCCCAACGCGUCCUACACCUGGAAUUCUCGGGUGCCAA
RNA 2: UGGAGUGUGACAAUGGUGUUUG
DNA 1: GATCGTCGGACTGTAGAACTC
DNA 2: TTGGCACCCGAGAATTCCA
modifications: constant regions annealed to DNA blockers; guide miR-122 5' phosphate
B5: ACATCTCA (ssRNA)
RNA 1: GAGUUCUACAGUCCGACGAUCCCAACACAUCUCACACCUGGAAUUCUCGGGUGCCAA
RNA 2: UGGAGUGUGACAAUGGUGUUUG
DNA 1: GATCGTCGGACTGTAGAACTC
DNA 2: TTGGCACCCGAGAATTCCA
modifications: constant regions annealed to DNA blockers; guide miR-122 5' phosphate
B6: ACATCCTA (ssRNA)
RNA 1: GAGUUCUACAGUCCGACGAUCCCAACACAUCCUACACCUGGAAUUCUCGGGUGCCAA
RNA 2: UGGAGUGUGACAAUGGUGUUUG
DNA 1: GATCGTCGGACTGTAGAACTC
DNA 2: TTGGCACCCGAGAATTCCA
modifications: constant regions annealed to DNA blockers; guide miR-122 5' phosphate
B7: ATACTCCG (ssRNA)
RNA 1: GAGUUCUACAGUCCGACGAUCCCAACAUACUCCGCACCUGGAAUUCUCGGGUGCCAA
RNA 2: UGGAGUGUGACAAUGGUGUUUG
DNA 1: GATCGTCGGACTGTAGAACTC
DNA 2: TTGGCACCCGAGAATTCCA
modifications: constant regions annealed to DNA blockers; guide miR-122 5' phosphate
B8: ACGCTTCA (ssRNA)
RNA 1: GAGUUCUACAGUCCGACGAUCCCAACACGCUUCACACCUGGAAUUCUCGGGUGCCAA
RNA 2: UGGAGUGUGACAAUGGUGUUUG
DNA 1: GATCGTCGGACTGTAGAACTC
DNA 2: TTGGCACCCGAGAATTCCA
modifications: constant regions annealed to DNA blockers; guide miR-122 5' phosphate
B9: ACACTCTA (ssRNA)
RNA 1: GAGUUCUACAGUCCGACGAUCCCAACACACUCUACACCUGGAAUUCUCGGGUGCCAA
RNA 2: UGGAGUGUGACAAUGGUGUUUG
DNA 1: GATCGTCGGACTGTAGAACTC
DNA 2: TTGGCACCCGAGAATTCCA
modifications: constant regions annealed to DNA blockers; guide miR-122 5' phosphate
B10: ACACTTTA (ssRNA)
RNA 1: GAGUUCUACAGUCCGACGAUCCCAACACACUUUACACCUGGAAUUCUCGGGUGCCAA
RNA 2: UGGAGUGUGACAAUGGUGUUUG
DNA 1: GATCGTCGGACTGTAGAACTC
DNA 2: TTGGCACCCGAGAATTCCA
modifications: constant regions annealed to DNA blockers; guide miR-122 5' phosphate

Sequence of AGO2 L192P (Q9UKV8 whole entry L192P/S387D/S824A/S828D/S831D/S834A): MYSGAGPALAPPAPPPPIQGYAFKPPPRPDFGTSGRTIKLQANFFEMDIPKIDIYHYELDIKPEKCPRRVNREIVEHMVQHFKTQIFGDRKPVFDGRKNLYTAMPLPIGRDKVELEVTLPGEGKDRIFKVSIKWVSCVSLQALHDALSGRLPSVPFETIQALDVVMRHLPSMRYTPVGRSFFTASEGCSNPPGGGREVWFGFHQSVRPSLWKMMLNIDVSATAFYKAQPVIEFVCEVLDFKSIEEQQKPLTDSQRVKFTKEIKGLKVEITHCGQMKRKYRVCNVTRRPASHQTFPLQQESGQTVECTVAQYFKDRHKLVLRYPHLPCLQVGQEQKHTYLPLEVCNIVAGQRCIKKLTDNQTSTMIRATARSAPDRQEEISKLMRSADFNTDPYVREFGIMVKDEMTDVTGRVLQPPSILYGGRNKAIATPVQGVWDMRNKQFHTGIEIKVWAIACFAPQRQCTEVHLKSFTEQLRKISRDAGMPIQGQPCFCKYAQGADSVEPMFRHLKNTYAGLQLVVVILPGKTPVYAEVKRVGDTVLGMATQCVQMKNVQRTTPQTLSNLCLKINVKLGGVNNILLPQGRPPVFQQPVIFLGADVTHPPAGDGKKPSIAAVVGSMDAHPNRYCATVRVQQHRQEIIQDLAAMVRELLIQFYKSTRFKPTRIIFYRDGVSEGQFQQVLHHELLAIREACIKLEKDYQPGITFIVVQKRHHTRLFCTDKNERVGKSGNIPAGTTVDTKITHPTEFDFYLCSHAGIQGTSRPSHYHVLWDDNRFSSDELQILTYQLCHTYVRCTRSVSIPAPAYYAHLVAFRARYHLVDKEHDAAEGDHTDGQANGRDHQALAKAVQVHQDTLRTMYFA
Sequence of AGO2 T357M (Q9UKV8 whole entry T357M/S387D/S824A/S828D/S831D/S834A): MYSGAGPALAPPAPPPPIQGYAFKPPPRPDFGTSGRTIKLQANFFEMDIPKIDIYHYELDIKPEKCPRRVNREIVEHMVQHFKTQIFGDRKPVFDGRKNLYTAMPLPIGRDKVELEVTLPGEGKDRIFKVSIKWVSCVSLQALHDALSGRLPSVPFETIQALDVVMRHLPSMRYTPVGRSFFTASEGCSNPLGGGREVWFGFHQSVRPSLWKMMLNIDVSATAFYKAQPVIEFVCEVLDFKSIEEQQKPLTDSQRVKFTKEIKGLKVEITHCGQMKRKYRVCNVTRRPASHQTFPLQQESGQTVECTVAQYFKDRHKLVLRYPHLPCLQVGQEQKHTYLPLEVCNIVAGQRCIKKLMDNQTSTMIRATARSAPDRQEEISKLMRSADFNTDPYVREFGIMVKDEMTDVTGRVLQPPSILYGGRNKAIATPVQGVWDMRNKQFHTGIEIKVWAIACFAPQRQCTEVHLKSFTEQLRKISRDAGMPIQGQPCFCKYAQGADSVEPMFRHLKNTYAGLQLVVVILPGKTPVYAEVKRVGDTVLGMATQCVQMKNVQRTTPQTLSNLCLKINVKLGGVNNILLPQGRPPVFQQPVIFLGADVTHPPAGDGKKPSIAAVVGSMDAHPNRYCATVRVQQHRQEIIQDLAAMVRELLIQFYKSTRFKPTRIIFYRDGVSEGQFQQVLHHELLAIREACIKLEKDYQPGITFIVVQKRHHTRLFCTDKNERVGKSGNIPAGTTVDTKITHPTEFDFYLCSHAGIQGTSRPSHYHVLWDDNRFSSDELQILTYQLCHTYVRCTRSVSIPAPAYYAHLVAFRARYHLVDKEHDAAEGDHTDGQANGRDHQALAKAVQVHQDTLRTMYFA
Sequence of AGO2 F182del (Q9UKV8 other isoform, or with tags, fused parts or gaps S387D;S824A;S828D;S831D;S834A;del182-182): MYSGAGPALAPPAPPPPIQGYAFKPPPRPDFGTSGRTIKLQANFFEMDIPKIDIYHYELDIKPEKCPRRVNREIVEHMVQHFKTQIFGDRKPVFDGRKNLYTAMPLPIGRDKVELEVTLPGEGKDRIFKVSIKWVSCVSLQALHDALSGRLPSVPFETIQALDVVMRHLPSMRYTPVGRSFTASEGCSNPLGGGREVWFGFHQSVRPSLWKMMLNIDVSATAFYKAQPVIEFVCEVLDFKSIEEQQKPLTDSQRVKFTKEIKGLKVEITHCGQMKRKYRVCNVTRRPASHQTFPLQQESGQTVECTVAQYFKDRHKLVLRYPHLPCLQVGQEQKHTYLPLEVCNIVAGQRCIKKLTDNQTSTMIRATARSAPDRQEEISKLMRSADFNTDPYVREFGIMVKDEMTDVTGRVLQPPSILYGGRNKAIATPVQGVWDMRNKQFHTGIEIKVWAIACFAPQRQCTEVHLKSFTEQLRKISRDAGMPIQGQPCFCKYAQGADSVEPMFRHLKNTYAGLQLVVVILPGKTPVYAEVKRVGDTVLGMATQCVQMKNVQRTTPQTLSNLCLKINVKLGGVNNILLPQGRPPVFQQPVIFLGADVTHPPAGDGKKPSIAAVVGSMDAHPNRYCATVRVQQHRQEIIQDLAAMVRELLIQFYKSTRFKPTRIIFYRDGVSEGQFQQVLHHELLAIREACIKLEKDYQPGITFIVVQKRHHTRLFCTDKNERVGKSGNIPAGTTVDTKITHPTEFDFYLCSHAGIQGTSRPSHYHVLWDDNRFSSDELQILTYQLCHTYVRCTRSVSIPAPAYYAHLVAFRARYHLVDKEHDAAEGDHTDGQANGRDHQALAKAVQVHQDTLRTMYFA

The first assay deals with AGO2 WT (phosphosite mutant background) (Homo sapiens, UniProt Q9UKV8 1-859, S387D;S824A;S828D;S831D;S834A). The assay is described as follows: RNA Bind-n-Seq (nitrocellulose filter binding and sequencing); miR-122 guide loaded in AGO2; 60 min incubation; 30 mM Tris pH 8.0, 100 mM potassium acetate, 2 mM magnesium acetate, 0.5 mM TCEP, 0.005% NP-40, 0.01 mg/ml yeast tRNA; 3 nM AGO2-miR-122, 100 nM RNA library; 60; high values mean tight binding. The note with it: protein: recombinant; tags: His6 (N-terminal, pFastBac HTA). In short, it runs like this: (§1)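 Fold enrichment is each target's read fraction divided by its read fraction in the input library. Sf9 insect cells expressed His-tagged AGO2 from baculovirus; the protein was loaded with a synthetic guide RNA and purified by Ni-NTA and a biotinylated capture oligo. The bound RNA was extracted, reverse-transcribed, barcode-amplified and sequenced on Illumina.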
Sequence of AGO2 WT (phosphosite mutant background) (Q9UKV8 whole entry S387D/S824A/S828D/S831D/S834A): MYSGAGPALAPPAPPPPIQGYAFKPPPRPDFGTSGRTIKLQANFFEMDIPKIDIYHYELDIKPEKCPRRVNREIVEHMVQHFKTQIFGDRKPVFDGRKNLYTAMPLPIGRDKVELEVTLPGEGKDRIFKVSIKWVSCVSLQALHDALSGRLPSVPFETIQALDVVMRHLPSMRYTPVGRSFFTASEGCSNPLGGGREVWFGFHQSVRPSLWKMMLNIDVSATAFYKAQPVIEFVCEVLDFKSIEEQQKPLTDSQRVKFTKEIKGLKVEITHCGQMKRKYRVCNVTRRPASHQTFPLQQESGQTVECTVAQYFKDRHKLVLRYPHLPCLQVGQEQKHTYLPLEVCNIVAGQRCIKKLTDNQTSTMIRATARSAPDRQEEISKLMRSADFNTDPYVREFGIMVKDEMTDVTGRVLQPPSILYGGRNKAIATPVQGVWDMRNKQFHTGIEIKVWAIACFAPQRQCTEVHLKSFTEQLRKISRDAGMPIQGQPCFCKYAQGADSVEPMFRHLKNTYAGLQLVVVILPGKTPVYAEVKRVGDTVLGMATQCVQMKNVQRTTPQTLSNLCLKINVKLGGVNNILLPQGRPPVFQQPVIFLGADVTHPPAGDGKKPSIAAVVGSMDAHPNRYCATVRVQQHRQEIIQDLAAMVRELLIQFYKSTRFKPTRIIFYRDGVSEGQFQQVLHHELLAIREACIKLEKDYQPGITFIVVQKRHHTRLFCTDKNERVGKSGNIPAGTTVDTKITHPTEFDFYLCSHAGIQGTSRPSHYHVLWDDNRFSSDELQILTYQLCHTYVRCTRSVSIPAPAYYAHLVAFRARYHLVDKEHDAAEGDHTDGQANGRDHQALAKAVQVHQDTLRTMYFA
For B1, the binding signal was 229 fold enrichment over input.

On to B2, for which the binding signal is 0.327 fold enrichment over input.

With B3, the binding signal is 154 fold enrichment over input.

Turning to B4, the binding signal is 0.123 fold enrichment over input.

Turning to B5, the binding signal is 0.206 fold enrichment over input.

For B6, the binding signal is 0.139 fold enrichment over input.

Consider B7, for which the binding signal is 0.401 fold enrichment over input.

On to B8, for which the binding signal was 0.133 fold enrichment over input.

For the molecule B9, the binding signal was 0.587 fold enrichment over input.

For B10, the binding signal is 0.133 fold enrichment over input.

The target in a further assay is AGO2 L192P (Homo sapiens, UniProt Q9UKV8 1-859, L192P;S387D;S824A;S828D;S831D;S834A). Described as above. The note with it: protein: recombinant; tags: His6 (N-terminal, pFastBac HTA). The procedure, abridged:
as §1
Consider B1, for which the binding signal is 102 fold enrichment over input.

On to B2, for which the binding signal was 0.802 fold enrichment over input.

Consider B3, for which the binding signal is 99.5 fold enrichment over input.

B4: the binding signal is 0.489 fold enrichment over input.

For B5, the binding signal is 0.924 fold enrichment over input.

Regarding B6, the binding signal is 0.451 fold enrichment over input.

For the molecule B7, the binding signal is 1.86 fold enrichment over input.

For B8, the binding signal is 0.605 fold enrichment over input.

With B9, the binding signal was 0.74 fold enrichment over input.

With B10, the binding signal is 0.539 fold enrichment over input.

The target in a further assay is AGO2 A367P (Homo sapiens, UniProt Q9UKV8 1-859, A367P;S387D;S824A;S828D;S831D;S834A). The assay is described as above. The note with it: protein: recombinant; tags: His6 (N-terminal, pFastBac HTA). The procedure, abridged: as §1
Sequence of AGO2 A367P (Q9UKV8 whole entry A367P/S387D/S824A/S828D/S831D/S834A): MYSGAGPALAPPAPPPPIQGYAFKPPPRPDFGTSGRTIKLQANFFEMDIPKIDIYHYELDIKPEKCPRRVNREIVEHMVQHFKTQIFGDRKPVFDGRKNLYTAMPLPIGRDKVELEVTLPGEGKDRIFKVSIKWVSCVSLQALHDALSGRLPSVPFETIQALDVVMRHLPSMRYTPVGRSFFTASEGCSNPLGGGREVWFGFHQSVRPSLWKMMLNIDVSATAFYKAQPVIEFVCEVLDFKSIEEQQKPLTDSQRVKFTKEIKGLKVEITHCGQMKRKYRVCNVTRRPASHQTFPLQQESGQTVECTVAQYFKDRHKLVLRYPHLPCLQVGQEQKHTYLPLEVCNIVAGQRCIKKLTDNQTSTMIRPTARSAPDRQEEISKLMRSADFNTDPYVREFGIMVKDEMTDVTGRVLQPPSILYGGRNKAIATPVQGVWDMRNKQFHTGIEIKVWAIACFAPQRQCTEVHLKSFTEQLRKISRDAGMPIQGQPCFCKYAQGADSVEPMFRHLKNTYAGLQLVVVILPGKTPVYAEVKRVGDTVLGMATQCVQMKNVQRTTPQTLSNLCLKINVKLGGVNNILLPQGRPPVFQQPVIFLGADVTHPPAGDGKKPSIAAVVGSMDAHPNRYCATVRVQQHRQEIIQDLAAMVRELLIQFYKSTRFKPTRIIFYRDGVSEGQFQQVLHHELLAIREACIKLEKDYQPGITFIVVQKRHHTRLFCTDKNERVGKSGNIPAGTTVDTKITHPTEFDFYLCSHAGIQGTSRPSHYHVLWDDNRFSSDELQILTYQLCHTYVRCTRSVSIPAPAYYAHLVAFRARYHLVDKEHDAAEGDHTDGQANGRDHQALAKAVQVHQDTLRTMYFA
As to B1, the binding signal is 155 fold enrichment over input.

B2: the binding signal was 2.33 fold enrichment over input.

In the case of B3, the binding signal was 140 fold enrichment over input.

Consider B4, for which the binding signal was 0.195 fold enrichment over input.

In the case of B5, the binding signal is 0.613 fold enrichment over input.

As for B6, the binding signal is 0.212 fold enrichment over input.

Turning to B7, the binding signal was 2.89 fold enrichment over input.

Regarding B8, the binding signal was 0.327 fold enrichment over input.

With B9, the binding signal was 0.661 fold enrichment over input.

Turning to B10, the binding signal is 0.229 fold enrichment over input.

The target of a further assay is AGO2 T357M (Homo sapiens, UniProt Q9UKV8 1-859, T357M;S387D;S824A;S828D;S831D;S834A). The assay is described as above. The note with it: protein: recombinant; tags: His6 (N-terminal, pFastBac HTA). The procedure, abridged:
as §1
Consider B1, for which the binding signal is 154 fold enrichment over input.

Turning to B2, the binding signal is 0.519 fold enrichment over input.

As for B3, the binding signal was 108 fold enrichment over input.

Regarding B4, the binding signal is 0.72 fold enrichment over input.

B5: the binding signal was 0.57 fold enrichment over input.

As for B6, the binding signal was 0.632 fold enrichment over input.

For the molecule B7, the binding signal is 0.632 fold enrichment over input.

With B8, the binding signal was 0.624 fold enrichment over input.

For B9, the binding signal is 0.72 fold enrichment over input.

Take B10: the binding signal was 0.707 fold enrichment over input.

The target of a further assay is AGO2 F182del (Homo sapiens, UniProt Q9UKV8 1-859, S387D;S824A;S828D;S831D;S834A;del182-182). The description is as above. The note with it: protein: recombinant; tags: His6 (N-terminal, pFastBac HTA). In short, it runs like this:
as §1
On to B1, for which the binding signal is 116 fold enrichment over input.

With B2, the binding signal is 2.42 fold enrichment over input.

For the molecule B3, the binding signal is 91 fold enrichment over input.

Turning to B5, the binding signal was 2.74 fold enrichment over input.

On to B6, for which the binding signal is 0.299 fold enrichment over input.

Turning to B7, the binding signal was 3.65 fold enrichment over input.

On to B8, for which the binding signal was 0.944 fold enrichment over input.

On to B9, for which the binding signal is 1.96 fold enrichment over input.

Regarding B10, the binding signal is 0.311 fold enrichment over input.
